Data from PubChem BioAssay (NCATS).
Records with an inconclusive call do not appear. Calls of active or inactive are those of the source. The call rests on the fitted dose curve; in most records, active means well fitted curve in the direction sought with a large enough effect; inconclusive means small, poorly fitted or top-dose-only effect, or another doubt; inactive means no such curve, though single readings can be large; an effect the other way counts as inactive or inconclusive.

What was measured:
[1] = target: ATP-dependent 6-phosphofructokinase (Trypanosoma brucei brucei) (UniProt O15648); test: qHTS Assay to Find Inhibitors of T. brucei phosphofructokinase: hit validation (AID 492961);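 further: luminescence reports ADP formed as PFK phosphorylates fructose-6-phosphate with ATP; on the % scale 0 is the no-effect control and ±100 the full control effect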
Chain of ATP-dependent 6-phosphofructokinase (Trypanosoma brucei brucei) (O15648 whole entry, looked up): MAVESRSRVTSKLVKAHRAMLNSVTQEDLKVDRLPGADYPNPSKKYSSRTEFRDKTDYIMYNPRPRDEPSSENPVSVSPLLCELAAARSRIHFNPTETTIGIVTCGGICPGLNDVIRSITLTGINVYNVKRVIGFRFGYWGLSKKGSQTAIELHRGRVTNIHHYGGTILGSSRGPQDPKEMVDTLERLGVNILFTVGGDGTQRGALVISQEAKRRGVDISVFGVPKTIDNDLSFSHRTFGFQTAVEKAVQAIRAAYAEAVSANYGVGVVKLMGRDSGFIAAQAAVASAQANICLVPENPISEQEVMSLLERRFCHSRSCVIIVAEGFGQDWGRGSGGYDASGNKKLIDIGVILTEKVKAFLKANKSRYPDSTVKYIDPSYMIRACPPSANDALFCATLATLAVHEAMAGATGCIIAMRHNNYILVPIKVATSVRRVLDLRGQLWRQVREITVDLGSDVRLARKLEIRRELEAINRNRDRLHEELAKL
How it was run: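 Measures ADP output of PFK (1.25 nM) at 0.1 mM ATP, 0.5 mM F6P, pH 8.0 TEA buffer with 5 mM MgCl2. No-enzyme wells define full inhibition; uninhibited enzyme wells define zero.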

[2] = qHTS profiling for inhibitors of Plasmodium falciparum proliferation (AID 504749); further: potency means the concentration at half of the fitted maximal effect;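 on activity, negative = inhibition: 0% = DMSO vehicle and full inhibition = artemisinin control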; on all read-outs here: nearly all actives have a fitted effect of over 60% in size; conditions: P. falciparum in erythrocytes, SYBR Green DNA, 72 h; for activity, negative = inhibition: at 28.7 µM (top of the series)
How it was run: (§1)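 Three-day growth assay of blood-stage parasites in erythrocytes (0.3% parasitemia, 2.5% hematocrit) at 37 C, 5% CO2, quantified by SYBR Green DNA staining after overnight detergent lysis.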

AA1029 = test: as above; conditions: P. falciparum in erythrocytes, SYBR Green DNA, 72 h; series mostly up to 28.7 µM
How it was run: as §1

AS120 = test: as above; conditions: P. falciparum in erythrocytes, SYBR Green DNA, 72 h; series mostly up to 28.7 µM
How it was run: as §1

ATS189 = test: as above; conditions: P. falciparum in erythrocytes, SYBR Green DNA, 72 h; series mostly up to 28.7 µM
How it was run: as §1

CP185 = test: as above; conditions: P. falciparum in erythrocytes, SYBR Green DNA, 72 h; series mostly up to 28.7 µM
How it was run: as §1

CP211 = test: as above; conditions: P. falciparum in erythrocytes, SYBR Green DNA, 72 h; series mostly up to 28.7 µM
How it was run: as §1

CP217 = test: as above; conditions: P. falciparum in erythrocytes, SYBR Green DNA, 72 h; series mostly up to 28.7 µM
How it was run: as §1

CP238 = test: as above; conditions: P. falciparum in erythrocytes, SYBR Green DNA, 72 h; series mostly up to 28.7 µM
How it was run: as §1

CP252 = test: as above; conditions: P. falciparum in erythrocytes, SYBR Green DNA, 72 h; series mostly up to 28.7 µM
How it was run: as §1

CP262 = test: as above; conditions: P. falciparum in erythrocytes, SYBR Green DNA, 72 h; series mostly up to 28.7 µM
How it was run: as §1

CP265 = test: as above; conditions: P. falciparum in erythrocytes, SYBR Green DNA, 72 h; series mostly up to 28.7 µM
How it was run: as §1

CP269 = test: as above; conditions: P. falciparum in erythrocytes, SYBR Green DNA, 72 h; series mostly up to 28.7 µM
How it was run: as §1

CP286 = test: as above; conditions: P. falciparum in erythrocytes, SYBR Green DNA, 72 h; series mostly up to 28.7 µM
How it was run: as §1

CP329 = test: as above; conditions: P. falciparum in erythrocytes, SYBR Green DNA, 72 h; series mostly up to 28.7 µM
How it was run: as §1

DFO2036 = test: as above; conditions: P. falciparum in erythrocytes, SYBR Green DNA, 72 h; series mostly up to 28.7 µM
How it was run: as §1

FAB9 = test: as above; conditions: P. falciparum in erythrocytes, SYBR Green DNA, 72 h; series mostly up to 28.7 µM
How it was run: as §1

TAB109 = test: as above; conditions: P. falciparum in erythrocytes, SYBR Green DNA, 72 h; series mostly up to 28.7 µM
How it was run: as §1

ECU = test: as above; conditions: P. falciparum in erythrocytes, SYBR Green DNA, 72 h; series mostly up to 28.7 µM
How it was run: as §1

N140 = test: as above; conditions: P. falciparum in erythrocytes, SYBR Green DNA, 72 h; series mostly up to 28.7 µM
How it was run: as §1

CC1CCC(O)C/C1=C\C=C1/CCCC2(C)C1CCC2C(C)/C=C/C(C)C(C)C (centres undefined)
inactive: Potency [1] | activity, negative = inhibition ([2]; parasite line A) -1.73% | activity, negative = inhibition ([2]; parasite line B) -28.9% | Potency (AA1029) | Potency (AS120) | Potency (ATS189) | Potency (CP185) | Potency (CP211) | Potency (CP217) | Potency (CP238) | Potency (CP252) | Potency (CP262) | Potency (CP265) | Potency (CP269) | Potency (CP286) | Potency (CP329) | Potency (DFO2036) | Potency (FAB9) | Potency (TAB109)

OC[C@@H](O)C(O[C@@H]1O[C@@H](CO)[C@H](O)[C@H](O)[C@H]1O)[C@H](O)[C@@H](O)CO (some centres undefined)
inactive: Potency [1] | activity, negative = inhibition ([2]; parasite line A) 12% | activity, negative = inhibition ([2]; parasite line B) 4.36% | Potency (AA1029) | Potency (AS120) | Potency (ATS189) | Potency (CP185) | Potency (CP211) | Potency (CP217) | Potency (CP238) | Potency (CP252) | Potency (CP262) | Potency (CP265) | Potency (CP269) | Potency (CP286) | Potency (CP329) | Potency (DFO2036) | Potency (ECU) | Potency (FAB9) | Potency (N140) | Potency (TAB109)

CC(=O)O[C@]1(C(C)=O)CCC2C3CCC4=CC(=O)CCC4(C)C3(F)C(O)CC21C (some centres undefined)
inactive: Potency [1] | activity, negative = inhibition ([2]; parasite line A) 7.47% | activity, negative = inhibition ([2]; parasite line B) -19% | Potency (AA1029) | Potency (AS120) | Potency (ATS189) | Potency (CP185) | Potency (CP211) | Potency (CP217) | Potency (CP238) | Potency (CP252) | Potency (CP262) | Potency (CP265) | Potency (CP269) | Potency (CP286) | Potency (CP329) | Potency (DFO2036) | Potency (ECU) | Potency (FAB9) | Potency (N140) | Potency (TAB109)

C=C1/C(=C\C=C2/CCC[C@]3(C)[C@@H]([C@H](C)/C=C/[C@@H](O)C4CC4)CC[C@@H]23)C[C@@H](O)C[C@@H]1O
inactive: Potency [1] | activity, negative = inhibition ([2]; parasite line A) -4.72% | activity, negative = inhibition ([2]; parasite line B) -23.6% | Potency (AA1029) | Potency (ATS189) | Potency (CP185) | Potency (CP211) | Potency (CP217) | Potency (CP238) | Potency (CP252) | Potency (CP262) | Potency (CP269) | Potency (CP286) | Potency (CP329) | Potency (DFO2036) | Potency (ECU) | Potency (FAB9) | Potency (N140) | Potency (TAB109)

COc1cc(/C=C2\CCC/C(=C\c3ccc(O)c(OC)c3)C2=O)ccc1O
inactive: Potency [1] | Potency (CP262)
active: Potency ([2]; parasite line A) 11.2 µM | Potency ([2]; parasite line B) 10 µM | Potency (AA1029) 12.6 µM | Potency (AS120) 8.91 µM | Potency (CP185) 11.2 µM | Potency (CP211) 16.9 µM | Potency (CP217) 11.2 µM | Potency (CP238) 10 µM | Potency (CP265) 14.1 µM | Potency (CP269) 10.7 µM | Potency (DFO2036) 11.2 µM | Potency (ECU) 11.2 µM | Potency (N140) 11.2 µM | Potency (TAB109) 12.6 µM

C=C1C(n2cnc3c(=O)[nH]c(N)nc32)C[C@H](O)[C@H]1CO (some centres undefined)
inactive: Potency [1] | activity, negative = inhibition ([2]; parasite line A) 9.61% | activity, negative = inhibition ([2]; parasite line B) -7.65% | Potency (AA1029) | Potency (AS120) | Potency (ATS189) | Potency (CP211) | Potency (CP217) | Potency (CP238) | Potency (CP252) | Potency (CP265) | Potency (CP269) | Potency (CP329) | Potency (DFO2036) | Potency (ECU) | Potency (FAB9) | Potency (N140)

CCC(C)C(N)C(=O)O (centres undefined)
inactive: Potency [1] | activity, negative = inhibition ([2]; parasite line B) -1.6% | Potency (AA1029) | Potency (AS120) | Potency (ATS189) | Potency (CP185) | Potency (CP211) | Potency (CP217) | Potency (CP238) | Potency (CP252) | Potency (CP262) | Potency (CP265) | Potency (CP269) | Potency (CP286) | Potency (CP329) | Potency (DFO2036) | Potency (ECU) | Potency (FAB9) | Potency (N140) | Potency (TAB109)

C/C=C1/NN(CCCN2CCN(c3cccc(Cl)c3)CC2)C(=O)N1CCOc1ccccc1
inactive: Potency [1] | activity, negative = inhibition ([2]; parasite line A) -8.67% | activity, negative = inhibition ([2]; parasite line B) 7.5% | Potency (AA1029) | Potency (AS120) | Potency (ATS189) | Potency (CP185) | Potency (CP211) | Potency (CP217) | Potency (CP238) | Potency (CP252) | Potency (CP262) | Potency (CP265) | Potency (CP269) | Potency (CP286) | Potency (CP329) | Potency (DFO2036) | Potency (ECU) | Potency (FAB9) | Potency (N140) | Potency (TAB109)
